# Assay results reported in PubChem BioAssay (Tox21).
# Values joined by “and” are separate entries in the source; they are usually repeats but may differ in a detail not shown here. Equal entries are not always repeated. Inconclusive results are not listed. Entries that show only a call come without a potency. Some structures have more than one record in an assay (separate samples or runs), and their calls can disagree. Active and inactive are the calls of the source. Unless noted, the call rests on the fitted dose curve; in most records, active means well fitted curve in the direction sought with a large enough effect in the repeat runs; inconclusive means weak or mixed curves; inactive means no such curve, though single readings can be large; an effect the other way counts as inactive or inconclusive.
# Columns and labels:
# [1] = qHTS assay to identify small molecule agonists of the estrogen receptor alpha (ER-alpha) signaling pathway in the presence of an antagonist - cell viability counter screen (AID 1259386);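 further: cells exposed to compounds for 22 h at 37 °C before the viability read; nearly all actives have a fitted effect of over 30% in size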; further: potency means the concentration at half of the fitted maximal effect
# How it was run: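 Cytotoxicity was measured in parallel with the ERE-luciferase agonist screen, in the same wells. The cells were VM7Luc4E2, which endogenously express ER-alpha, and treatment was with compounds plus 10.0nM ICI-182,780 for 22hr.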
# [2] = biological target: Progesterone receptor (Homo sapiens) (UniProt P06401); experiment: qHTS assay to identify small molecule agonists of the progesterone receptor (PR) signaling pathway (AID 1346784; calls by dose curve; further: nearly all actives have a fitted effect of over 30% in size)
# How it was run: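 PR-UAS-bla HEK 293T cells (beta-lactamase reporter under UAS) in 2% charcoal-stripped FBS, dosed with 23 nL compound after 6 hr, incubated 16hr at 37C. LiveBLAzer B/G FRET substrate added, fluorescence read after 2 hours.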
# [3] = biological target: Progesterone receptor (Homo sapiens) (UniProt P06401); experiment: qHTS assay to identify small molecule antagonists of the progesterone receptor (PR) signaling pathway (AID 1346795; active means well fitted inhibition curve with a large enough effect in the signal ratio in the repeat runs, not every such curve was filed as active; the % refers to the signal ratio)
# How it was run: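 PR-UAS-bla HEK293T cells with beta-lactamase reporter under UAS control, in 2% charcoal-stripped FBS, treated with compounds plus 1 nM promegestone (R5020, final) for 16 hr at 37C. Read-out: FRET beta-lactamase substrate fluorescence after 2 hr at room temperature.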
# [4] = qHTS assay to identify small molecule antagonists of the progesterone receptor (PR) signaling pathway - cell viability counter screen (AID 1346798); further: series mostly up to about 92 µM; nearly all actives have a fitted effect of over 50% in size
# How it was run: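 PR-UAS-bla HEK293T cells, 3,000/well in 2% charcoal-stripped FBS medium, dosed with compounds plus R5020 agonist and incubated 16 h at 37C. Viability then measured in the same wells by CellTiter-Glo luminescence after 30 min at RT.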
# [5] = qHTS assay to identify small molecule agonists of the progesterone receptor (PR) signaling pathway - cell viability counter screen (AID 1346799; calls by dose curve; further: nearly all actives have a fitted effect of over 45% in size; further: potency means the concentration at half of the fitted maximal effect)
# How it was run: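 Counter screen in the PR-UAS-bla HEK293T wells (2% charcoal-stripped FBS, 16 h compound exposure at 37 C) after the bla read. CellTiter-Glo added, 30 min at room temperature, luminescence read as cell viability.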
# [6] = qHTS assay to identify small molecule antagonists of the TGF-beta/Smad signaling pathway - cell viability counter screen (AID 1346824); further: nearly all actives have a fitted effect of over 50% in size
# How it was run: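 SBE-bla HEK 293T cells, incubated overnight, then compound plus 0.25 ng/mL TGF-beta1 (stock added) for 5 hr at 37 C. Viability was read in the same wells by CellTiter-Glo luminescence after 30 min at room temperature.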
# [7] = qHTS assay to identify small molecule agonists of the TGF-beta/Smad signaling pathway - cell viability counter screen (AID 1346829); further: top concentration of the series differs between compounds; nearly all actives have a fitted effect of over 45% in size
# How it was run: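 CellTiter-Glo luminescence readout; SBE-bla HEK 293T cells, overnight plating, compound 5 hr at 37 C/5% CO2, then bla substrate 2 hr RT, then CellTiter-Glo 30 min RT.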
# [8] = qHTS assay to identify small molecule agonists of the TGF-beta/Smad signaling pathway (AID 1346859; active means well fitted activation curve with a large enough effect in the signal ratio in the repeat runs, not every such curve was filed as active; the % refers to the signal ratio; further: series mostly up to about 77 µM)
# How it was run: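 SBE-bla HEK293T cells plated overnight, then compound exposure for 5 h at 37 C. Beta-lactamase reporter read with LiveBLAzer B/G FRET substrate after 2 h at room temperature, fluorescence at 405 nm excitation, 460/530 nm emission.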
# [9] = biological target: Thyrotropin-releasing hormone receptor (Homo sapiens) (UniProt P34981); experiment: qHTS assay to identify small molecule antagonists of the thyrotropin-releasing hormone receptor (TRHR) signaling pathway (AID 1346877; active means well fitted inhibition curve with a large enough effect in the repeat runs, not every such curve was filed as active; further: series mostly up to about 51 µM)
# How it was run: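 Antagonism is measured as suppression of the calcium response to 1 nM TRH in TRHR-HEK293 cells that have been dye-loaded for 2 h at 37 °C after overnight plating. Each compound is tested at 15 concentrations in triplicate.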
# [10] = biological target: Thyrotropin-releasing hormone receptor (Homo sapiens) (UniProt P34981); experiment: qHTS assay to identify small molecule agonists of the thyrotropin-releasing hormone receptor (TRHR) signaling pathway (AID 1346891; calls by dose curve; further: series mostly up to about 58 µM)
# How it was run: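 HEK293 cells expressing TRHR plated 18 h at 37 C/5% CO2, calcium dye-loaded 2 h at 37 C, then compound added (agonist mode); kinetic calcium fluorescence read 3 min at 1 s intervals; 15 concentrations in triplicate.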
# [11] = Caspase-3/7 induction in HepG2 cells by small molecules, qHTS assay (AID 1346978); further: nearly all actives have a fitted effect of over 15% in size
# How it was run: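 Wild-type HepG2 cells, 2,000/well, settled 5 hr at 37 C and 5% CO2, then compound-treated for 17 hr; caspase-3/7 activity read by luminescent Caspase-Glo 3/7 after 30 min at room temperature.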
# [12] = Caspase-3/7 induction in HepG2 cells by small molecules, qHTS cell viability counter screen (AID 1346981); further: nearly all actives have a fitted effect of over 30% in size; further: potency means the concentration at half of the fitted maximal effect
# How it was run: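 Cell viability is measured as a cytotoxicity counter screen alongside the Caspase-Glo 3/7 readout in identical wells. Wild-type HepG2 cells are treated with test compounds for 16 hr at 37 C before CellTiter-Fluor addition and a 1-hr incubation.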
# [13] = biological target: Nuclear receptor subfamily 1 group I member 2 (Homo sapiens) (UniProt O75469); experiment: Human pregnane X receptor (PXR) small molecule agonists, qHTS assay (AID 1346982); further: nearly all actives have a fitted effect of over 35% in size; further: potency means the concentration at half of the fitted maximal effect
# How it was run: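 Cells: HepG2 stably carrying PXR-Luc. Medium held 5% charcoal-stripped FBS. Compounds in DMSO added after 5 hr plating, incubated 24 hr, then luminescence quantified with ONE-Glo.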
# [14] = Human pregnane X receptor (PXR) small molecule agonists, qHTS cell viability counter screen (AID 1346977); further: nearly all actives have a fitted effect of over 50% in size; further: potency means the concentration at half of the fitted maximal effect
# How it was run: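 PXR-Luc HepG2 cells (2,000/well, 5% charcoal-stripped FBS) preincubated 5 hr, then exposed to compounds 24 hr at 37 C. Viability read in the same wells by CellTiter-Fluor fluorescence, reagent added at 23 hr, 1 hr incubation.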
# [15] = Caspase-3/7 induction in CHO-K1 cells by small molecules, qHTS cell viability counter screen (AID 1346979); further: nearly all actives have a fitted effect of over 35% in size; further: potency means the concentration at half of the fitted maximal effect
# How it was run: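 Wild-type CHO-K1 cells (1,500/well) treated with compound after 5 h plating; after 16 h at 37C, viability read as CellTiter-Fluor fluorescence following 1 h reagent incubation, in the same wells as the caspase read.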
# [16] = biological target: Thyrotropin receptor (Homo sapiens) (UniProt P16473); experiment: qHTS assay to identify small molecule antagonists of the thyroid stimulating hormone receptor (TSHR) signaling pathway (AID 1259385; calls by dose curve; further: nearly all actives have a fitted effect of over 20% in size; further: potency means the concentration at half of the fitted maximal effect)
# How it was run: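 TSHR-HEK293 cells (800/well) plated 18 h, then compounds with Ro20-1724 and TSH at 1.5 ng/mL final, 30 min at room temperature. cAMP quantified by HTRF (cAMP-d2/anti-cAMP-cryptate, 1 h); 15 concentrations in triplicate.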
# [17] = Caspase-3/7 induction in CHO-K1 cells by small molecules, qHTS assay (AID 1346980); further: nearly all actives have a fitted effect of over 15% in size
# How it was run: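 Wild-type CHO-K1 cells exposed to compounds for 17hr at 37 C, 5% CO2. Caspase-3/7 activity then measured by Caspase-Glo 3/7 luminescence after 30min at room temperature.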
# Nuclear receptor subfamily 1 group I member 2 (Homo sapiens), sequence (O75469 whole entry, looked up): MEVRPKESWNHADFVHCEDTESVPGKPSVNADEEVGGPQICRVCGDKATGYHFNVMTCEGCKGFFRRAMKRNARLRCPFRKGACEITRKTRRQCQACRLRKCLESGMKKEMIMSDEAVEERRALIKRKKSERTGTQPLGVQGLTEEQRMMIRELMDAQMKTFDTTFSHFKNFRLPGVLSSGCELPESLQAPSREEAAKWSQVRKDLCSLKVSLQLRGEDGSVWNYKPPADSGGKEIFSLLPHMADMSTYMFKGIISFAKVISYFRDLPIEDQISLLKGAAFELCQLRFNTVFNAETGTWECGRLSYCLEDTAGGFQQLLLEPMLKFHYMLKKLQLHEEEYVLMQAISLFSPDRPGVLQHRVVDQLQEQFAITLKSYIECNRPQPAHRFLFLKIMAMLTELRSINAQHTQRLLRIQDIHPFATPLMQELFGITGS
# Thyrotropin-releasing hormone receptor (Homo sapiens), sequence (P34981 whole entry, looked up): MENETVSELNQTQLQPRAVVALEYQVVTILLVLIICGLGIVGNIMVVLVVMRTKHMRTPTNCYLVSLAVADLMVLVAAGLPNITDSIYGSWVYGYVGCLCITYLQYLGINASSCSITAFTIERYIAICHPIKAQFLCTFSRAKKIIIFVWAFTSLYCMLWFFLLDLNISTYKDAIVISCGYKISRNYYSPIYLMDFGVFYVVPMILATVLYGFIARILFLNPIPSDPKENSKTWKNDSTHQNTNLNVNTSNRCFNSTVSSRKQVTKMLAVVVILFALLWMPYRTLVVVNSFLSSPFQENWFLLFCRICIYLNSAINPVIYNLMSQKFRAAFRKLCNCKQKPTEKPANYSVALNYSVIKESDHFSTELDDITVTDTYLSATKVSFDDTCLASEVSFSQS
# Thyrotropin receptor (Homo sapiens), sequence (P16473 whole entry, looked up): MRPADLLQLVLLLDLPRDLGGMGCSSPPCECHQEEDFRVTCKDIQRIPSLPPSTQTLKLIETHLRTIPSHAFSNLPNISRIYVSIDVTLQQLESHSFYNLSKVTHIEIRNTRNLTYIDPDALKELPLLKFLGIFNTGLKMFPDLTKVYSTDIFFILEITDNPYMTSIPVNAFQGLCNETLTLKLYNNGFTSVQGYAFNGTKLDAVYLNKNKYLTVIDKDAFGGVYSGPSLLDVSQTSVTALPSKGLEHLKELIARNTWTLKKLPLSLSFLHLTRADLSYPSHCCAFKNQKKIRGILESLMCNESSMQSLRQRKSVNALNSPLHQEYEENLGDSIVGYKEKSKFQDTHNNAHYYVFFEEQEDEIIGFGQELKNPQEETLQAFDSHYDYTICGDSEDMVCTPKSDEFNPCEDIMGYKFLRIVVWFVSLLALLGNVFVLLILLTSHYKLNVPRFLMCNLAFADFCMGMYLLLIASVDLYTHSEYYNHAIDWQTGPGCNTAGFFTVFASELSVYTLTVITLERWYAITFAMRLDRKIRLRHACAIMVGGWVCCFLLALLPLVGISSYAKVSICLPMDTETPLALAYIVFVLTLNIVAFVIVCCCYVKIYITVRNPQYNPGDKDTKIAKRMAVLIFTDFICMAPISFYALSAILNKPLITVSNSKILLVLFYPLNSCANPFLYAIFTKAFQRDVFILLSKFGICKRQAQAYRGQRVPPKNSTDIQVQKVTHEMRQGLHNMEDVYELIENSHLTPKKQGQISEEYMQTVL
# Progesterone receptor (Homo sapiens), sequence (P06401 whole entry, looked up): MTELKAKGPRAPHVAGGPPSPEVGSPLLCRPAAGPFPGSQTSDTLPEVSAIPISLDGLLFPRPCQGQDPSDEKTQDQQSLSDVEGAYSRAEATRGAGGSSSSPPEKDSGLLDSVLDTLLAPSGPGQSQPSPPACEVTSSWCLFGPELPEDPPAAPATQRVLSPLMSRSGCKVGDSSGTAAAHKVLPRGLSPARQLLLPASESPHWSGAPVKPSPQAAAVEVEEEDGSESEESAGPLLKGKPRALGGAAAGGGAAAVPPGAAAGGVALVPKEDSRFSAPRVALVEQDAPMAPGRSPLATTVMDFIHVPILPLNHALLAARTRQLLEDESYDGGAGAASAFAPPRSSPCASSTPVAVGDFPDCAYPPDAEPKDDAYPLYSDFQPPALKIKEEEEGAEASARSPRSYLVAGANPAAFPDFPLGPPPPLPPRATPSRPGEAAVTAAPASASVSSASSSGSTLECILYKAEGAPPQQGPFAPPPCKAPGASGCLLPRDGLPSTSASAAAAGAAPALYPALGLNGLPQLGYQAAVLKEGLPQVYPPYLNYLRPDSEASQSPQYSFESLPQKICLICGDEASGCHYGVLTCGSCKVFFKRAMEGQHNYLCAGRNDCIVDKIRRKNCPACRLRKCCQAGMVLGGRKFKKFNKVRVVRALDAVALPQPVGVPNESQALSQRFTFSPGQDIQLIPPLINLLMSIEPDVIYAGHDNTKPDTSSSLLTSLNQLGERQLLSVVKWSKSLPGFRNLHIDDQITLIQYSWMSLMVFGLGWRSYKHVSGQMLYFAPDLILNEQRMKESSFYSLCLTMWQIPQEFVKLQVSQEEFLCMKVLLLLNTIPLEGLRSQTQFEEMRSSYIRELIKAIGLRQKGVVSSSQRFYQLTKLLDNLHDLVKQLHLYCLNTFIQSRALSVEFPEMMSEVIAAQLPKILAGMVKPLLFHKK
SMILES,Potency [1],Potency [2],Potency [3],Potency [4],Potency [5],Potency [6],Potency [7],outcome [8],Potency [9],Potency [10],Potency [11],Potency [12],Potency [13],Potency [14],Potency [15],Potency [16],Potency [17]
ClP(Cl)(Cl)(Cl)Cl,inactive,inactive,inactive,inactive,inactive,inactive,inactive,inactive,inactive,inactive,inactive,inactive,inactive,–,–,–,–
O=S1(=O)OC(c2cc(Br)c(O)c(Br)c2)(c2cc(Br)c(O)c(Br)c2)c2ccccc21,22.3 µM (active),inactive,inactive,–,–,inactive,inactive,inactive,inactive,inactive,inactive,25 µM (active),inactive,12.5 µM (active),25 µM (active),–,–
CCOP(=S)(OCC)Oc1nc(Cl)c(Cl)cc1Cl,–,inactive,–,–,61.3 µM (active) and inactive,inactive,inactive,inactive,inactive,inactive,inactive,–,17.3 µM (active) and inactive,inactive,inactive,27.4 µM (active) and 54.5 µM (active),inactive
c1cc2ccc3cccc4ccc(c1)c2c34,–,inactive,–,–,28.6 µM (active),–,inactive,inactive,inactive,inactive,inactive,–,25.5 µM (active),inactive,–,inactive,inactive
